Bioassay records from PubChem.
Only some compounds are listed: those with a hit (about 12% of all), similar ones and a draw of the others.
G9a inh – blocks human histone lysine methyltransferase G9a; Potency, µM (titrated, usually from 102 µM), most hits filed as inhibitors; 8.8% of 350,000 active; G9a H3K9 monomethylation, AlphaScreen, 2 h; AID 504332; Q96KQ7; note: nearly all actives have a fitted effect of over 75% in size
Target sequence (Q96KQ7 913-1193 limits assumed): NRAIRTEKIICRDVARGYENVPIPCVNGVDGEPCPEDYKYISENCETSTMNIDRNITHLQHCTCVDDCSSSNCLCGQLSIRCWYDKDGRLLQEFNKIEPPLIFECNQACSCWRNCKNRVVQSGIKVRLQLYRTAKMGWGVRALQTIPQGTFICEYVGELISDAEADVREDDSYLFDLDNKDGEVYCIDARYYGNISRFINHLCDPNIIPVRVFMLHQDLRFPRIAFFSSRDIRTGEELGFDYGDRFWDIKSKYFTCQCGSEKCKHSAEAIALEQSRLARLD
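Chemiluminescent proximity detection of H3K9 monomethylation, read after 10 min bead incubation in the dark. Reaction: 20 nM G9a, 500 nM biotin-H3K9 peptide, 20 uM SAM cofactor, 2 h, room temperature, following 15 min enzyme-compound preincubation.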
JMJD2A Tudor – inhibitors of human JMJD2A Tudor domain; Potency, µM (top dose mostly 114 µM), actives largely listed as inhibitors; O75164; 4.4% of 390,000 active; AlphaScreen JMJD2A-Tudor / H3K4me3 peptide binding; AID 504339; note: nearly all actives have a fitted effect of over 50% in size
PI5P4K alpha inh – PI5P4K alpha (human) kinase inhibition; 1.2% of 330,000 active; PI5P4Kalpha enzyme, ADP-Glo luminescence, 60 min; active compounds read low; max response, %; active = max response of -50% or lower; inconclusive = between -30% and -50%; inactive = -30% or higher; note: value at the top dose of about 77 µM
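ADP-Glo luminescence end-point after a 60 min room-temperature kinase reaction. PI5P4Kalpha and substrate in HEPES pH 7.4 buffer with EGTA, 0.1% CHAPS and 5% DMSO; ATP at 5 microM final.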
HP1b chromo inh – inhibitors of HP1-beta chromodomain binding to methylated histone tails | Potency, µM (doses to about 114 µM), usual class: inhibitors | P83916 | 0.56% of 390,000 active | AlphaScreen HP1-beta / biotin-H3K9me3 peptide binding; note: nearly all actives have a fitted effect of over 70% in size
Target sequence (P83916 whole entry, looked up): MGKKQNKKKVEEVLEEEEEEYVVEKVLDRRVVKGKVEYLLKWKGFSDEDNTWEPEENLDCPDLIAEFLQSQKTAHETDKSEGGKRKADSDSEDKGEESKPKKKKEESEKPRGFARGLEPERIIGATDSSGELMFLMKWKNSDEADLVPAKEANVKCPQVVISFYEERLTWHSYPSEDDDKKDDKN
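HP1-beta protein (50 nM final) preincubated 30 min at room temperature with biotinylated H3(1-18)K9me3 peptide (50 nM) in PBS pH 7.4, 0.01% Tween-20, then compound added for 30 min. AlphaScreen streptavidin donor/nickel chelate acceptor beads (10 ug/mL final), 30 min dark, luminescence read.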
PLK1 PBD inh – PLK1 (human) polo-box domain binding inhibition | AID 720504 | P53350 | 2.8% of 360,000 active | Plk1 PBD binding of FITC phosphopeptide, fluorescence polarization | Potency, µM, most hits filed as inhibitors; note: series mostly up to about 57 µM; nearly all actives have a fitted effect of over 65% in size
BAZ2B inh – BAZ2B (human) inhibition | 4.4% of 360,000 active | Potency, µM (highest dose often 114 µM), most hits filed as inhibitors | AlphaScreen BAZ2B-H3K14Ac peptide displacement | AID 504333; note: nearly all actives have a fitted effect of over 60% in size
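AlphaScreen displacement of biotin-H3(5-23)K14Ac peptide (50 nM final) from BAZ2B (50 nM final) in PBS pH 7.4, 0.01% Tween-20; complex preformed 30 min RT, then compounds (top 110 uM) 30 min RT, beads 20 min dark.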
Hits are given with their value; n = inactive; u = inconclusive; x = not tested or not shown; [ ] = dose if it differs, or a comment. Unless noted, calls come from the whole dose curve; as a rule, active = well fitted curve in the direction sought with a large enough effect; inconclusive = small, poorly fitted or top-dose-only effect, or another doubt; inactive = no such curve, though single readings can be large; an effect the other way counts as inactive or inconclusive.

SMILES	G9a inh	JMJD2A Tudor	PI5P4K alpha inh	HP1b chromo inh	PLK1 PBD inh	BAZ2B inh
CCCCCN(C(=O)CCC(=O)OCC(=O)N(C)Cc1ccc(C)cc1)c1c(N)n(CCCC)c(=O)[nH]c1=O	n	n	n	n	n	n
CC1=C(CC(=O)O)c2cc(F)ccc2/C1=C/c1ccc(S(C)=O)cc1 (centres undefined)	50µM	n	n	n	n	n
Cc1cc(/C=N/NC(N)=S)c(C)n1-c1ccc(Cl)cc1	n	u	n	n	30µM	n
CN(C)/C=C1\C(=O)NN=C1c1ccccc1	50.1µM	n	n	n	n	n
Cc1cc(C)nc(Nc2cccc(C(F)(F)F)c2)n1	50µM	n	n	n	n	n
COc1ccc(C(=S)N2CCCC2)cc1Br	n	n	n	n	n	n
COc1ccc(OCc2n[nH]c(=S)o2)cc1	u	u	u	n	u	n
COc1ccc(OC)c(NC(=O)N2CC3CCCN3c3ccccc32)c1 (centres undefined)	18µM	40µM	x	u	x	20µM
CN(C(=O)CSc1nnc(-c2ccccc2)c(-c2ccccc2)n1)C1CCS(=O)(=O)C1 (centres undefined)	n	n	n	n	n	n
Cc1noc(C)c1C(=O)OCC(=O)Nc1c(F)cccc1F	n	u	n	n	8.4µM	x
N#Cc1c(Cl)cccc1Oc1ccc([S+](=O)([O-])N2CCN([S+](=O)([O-])c3c(F)cccc3F)CC2)cc1	x	n	x	x	x	x
CCOc1cc(C(=O)NC(=S)Nc2ccc(Cl)c(C(=O)O)c2)cc(OCC)c1OCC	40µM	u	n	n	u	n
CCn1c(CCNC(=O)c2ccccc2Cl)n[nH]c1=S	x	40µM	n	n	n	n
N#C/C(=C\c1cccn1S(=O)(=O)c1ccccc1)S(=O)(=O)c1ccc(F)cc1	x	x	n	x	n	x
Cc1cc(C)c2cc(C(=O)Nc3ccc(C)c(F)c3)[nH]c2c1	44.7µM	n	n	n	n	n
COc1ccc(-c2ccccc2)cc1NCc1ccccc1C	u	u	n	n	n	50µM
Cc1cc[n+](-c2nc3ccccc3nc2C(=C=[N-])C#N)cc1	50.1µM	n	n	n	n	n
CCCc1c(OCC(O)COc2ccc3c(=O)cc(C(=O)O)oc3c2CCC)ccc(C(C)=O)c1O (centres undefined)	n	x	x	x	x	x
Cc1ccccc1NC(=O)Cc1nnc(SCC(=O)NC2=NCCS2)n1C	u	25µM	n	n	n	n
CC(S(=O)(=O)c1ccccc1)S(=O)(=O)c1ccccc1	x	x	n	x	n	x
COC(=O)c1cccc(N2C(=O)c3ccccc3S2(=O)=O)c1	56µM	n	n	n	n	n
Cc1ccc2nc(N3CCOCC3)c(C=O)cc2c1	n	n	n	n	n	n
Cc1cc[n+](-c2[nH]c(=O)sc2/C=N/N=C(\[O-])c2ccccc2)cc1C	50µM	n	n	n	24µM	u
COc1cc(OC)c2c(C)cc(=O)oc2c1C(CCN1CCOCC1)c1ccc(N(C)C)cc1 (centres undefined)	n[12.7 µM]	50.1µM	n	u	n	39.8µM
CCn1c2c(c(=O)n3ncc(C(=O)Nc4ccc(C(=O)OC)cc4)c13)CN(Cc1ccc(OC)cc1)CC2	28µM	u	x	n	x	n
SMILES	G9a inh	JMJD2A Tudor	PI5P4K alpha inh	HP1b chromo inh	PLK1 PBD inh	BAZ2B inh
Cc1ccc(S(=O)(=O)N/N=C/c2cc([N+](=O)[O-])ccc2O)cc1[N+](=O)[O-]	50µM	u	n	n	n	u
COc1ccc(C2=NN(C(=O)CN3CCCCC3)C(c3ccc(C)cc3)C2)cc1 (centres undefined)	n[12.7 µM]	n	n	n	n	n
Cc1ccccc1P(=O)(c1ccccc1)c1ccccc1C	x	x	n	x	n	x
CC(=O)CCc1ccc(OCC(O)CNCCOc2ccc(C)cc2)cc1 (centres undefined)	n	n	n	n	n	n
CSC1=NC(=O)/C(=C\c2cccc3ccccc23)S1	n	u	n	n	n	40µM
Cc1ccc(Cl)c(NC(=O)CSc2n[nH]c(=O)n2C2CC2)c1Cl	u	n	n	n	n	n
CC(C)NCC(=O)Nc1c2c(nc3ccccc13)CCC2	18µM	22µM	n	n	n	50µM
Oc1ccc(NCc2cccc(OCc3ccccc3)c2)cc1	13µM	50µM	n	u	n	n
